Experiment [1] is described as follows: NCI Yeast Anticancer Drug Screen. Data for the rad50 strain (AID 155).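 Also: 0% = growth of vehicle-only cultures of the same strain.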 The note with it: S. cerevisiae rad50 strain growth inhibition, hits give high values. The method, boiled down: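 Readout: growth inhibition relative to vehicle-treated cultures. Compound exposure was carried out in a genetically defined yeast strain deficient in DNA damage repair.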
Experiment [2] in a line: NCI Yeast Anticancer Drug Screen. Data for the mec2-1 strain (AID 157). Particulars: S. cerevisiae mec2-1 strain, hits give high values. In outline:
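mec2-1 yeast strain, carrying an alteration in DNA damage repair or cell cycle control, was exposed to compounds; growth inhibition was measured relative to vehicle-treated controls.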

Experiment [3] is described as follows: NCI Yeast Anticancer Drug Screen. Data for the sgs1 mgt1 strain (AID 161).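 Also: 0% = growth of cultures given vehicle only.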 Particulars: S. cerevisiae sgs1 mgt1 strain, hits give high values. In outline: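 This yeast growth screen uses a strain with defined DNA-repair lesions; compound-treated growth is compared with vehicle-treated growth.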
Experiment [4] in a line: NCI Yeast Anticancer Drug Screen. Data for the cln2 rad14 strain (AID 165).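 Also: 0% = growth equal to vehicle treated cultures.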 Particulars: S. cerevisiae cln2 rad14 strain, hits give high values. The method, boiled down:
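Yeast carrying cln2 and rad14 alterations (cell cycle control and DNA damage repair) were exposed to compounds. Growth inhibition was measured against vehicle-treated controls.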

Experiment [5] in a line: NCI Yeast Anticancer Drug Screen. Data for the bub3 strain (AID 167). Particulars: S. cerevisiae bub3 mutant strain, hits give high values. In outline:
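Readout: yeast growth inhibition, expressed relative to vehicle-only wells. The test organism is a mutant strain from a panel with lesions in DNA repair or checkpoint genes.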

The nature of experiment [6]: NCI Yeast Anticancer Drug Screen. Data for the mlh1 rad18 strain (AID 175). The note with it: S. cerevisiae mlh1 rad18 strain growth inhibition, hits give high values. The method, boiled down:
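Growth inhibition of the yeast strain was measured after compound exposure and expressed relative to vehicle-treated controls. The strain carries defined defects in DNA damage repair.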

Setting [7] is: at 5.0 µM (retest, dose inferred, filed as 0.5).
The mark [8] stands for this setting: at 50.0 µM (retest, dose inferred, filed as 5.0).

About 79,000 compounds went through this panel and 15% of them were active in at least one assay; those are over-represented in the sample as a whole. Activity calls are given as the source filed them. Rule as the data show it: active = growth inhibition above about 70%; inactive = the rest.

As for `CC(=O)Nc1cccc([As+](C)(c2cccc(NC(C)=O)c2)c2cccc(NC(C)=O)c2)c1`, the growth inhibition in experiment [1] (setting [7]) was -1% (inactive); in experiment [1] (setting [8]) it was 11% (inactive); in experiment [1] (at 50.0 µM), 4.35% (inactive); in experiment [2] (setting [7]) it was 13% (inactive); in experiment [2] (setting [8]) it was 14% (inactive); in experiment [2] (at 50.0 µM), -2% (inactive). Moreover, the growth inhibition in experiment [3] (setting [7]) was -14% (inactive); in experiment [3] (setting [8]), 13% (inactive); in experiment [3] (at 50.0 µM), -5.65% (inactive); in experiment [4] (setting [7]), 18% (inactive); in experiment [4] (setting [8]), 15% (inactive); in experiment [4] (at 50.0 µM) it was -26% (inactive). The growth inhibition in experiment [5] (setting [7]) is 5% (inactive); in experiment [5] (setting [8]) it was 3% (inactive); in experiment [5] (at 50.0 µM) it was 6.05% (inactive); in experiment [6] (setting [7]), 7% (inactive); in experiment [6] (setting [8]) it was 11% (inactive); in experiment [6] (at 50.0 µM) it was 8.65% (inactive).

With `O=[N+]([O-])c1ccc(O)c(CCl)c1`, the growth inhibition in experiment [1] (setting [7]) is 6% (inactive); in experiment [1] (setting [8]) it was 41% (inactive); in experiment [1] (at 50.0 µM), 16.5% (inactive); in experiment [2] (setting [7]), -1% (inactive); in experiment [2] (setting [8]), 22% (inactive); in experiment [2] (at 50.0 µM), 1.6% (inactive). The growth inhibition in experiment [3] (setting [7]) is 0% (inactive); in experiment [3] (setting [8]), 36% (inactive); in experiment [3] (at 50.0 µM) it was 20.9% (inactive); in experiment [4] (setting [7]), 0% (inactive); in experiment [4] (setting [8]), 5% (inactive); in experiment [4] (at 50.0 µM), -4.15% (inactive). The growth inhibition is 3% (inactive) in experiment [5] (setting [7]); 18% (inactive) in experiment [5] (setting [8]); 8.65% (inactive) in experiment [5] (at 50.0 µM); 4% (inactive) in experiment [6] (setting [7]); 59% (inactive) in experiment [6] (setting [8]); 76.2% (active) in experiment [6] (at 50.0 µM).

With `O=[n+]1c2ccccc2n([O-])c2ccccc21.[Cl][Ni][Cl]`, the growth inhibition is 96% (active) in experiment [1] (setting [7]); 99% (active) in experiment [1] (setting [8]); 90.8% (active) in experiment [1] (at 50.0 µM); 75% (active) in experiment [2] (setting [7]); 100% (active) in experiment [2] (setting [8]); 92.7% (active) in experiment [2] (at 50.0 µM). For the same molecule, the growth inhibition was 89% (active) in experiment [3] (setting [7]); 99% (active) in experiment [3] (setting [8]); 92.3% (active) in experiment [3] (at 50.0 µM); 33% (inactive) in experiment [4] (setting [7]); 98% (active) in experiment [4] (setting [8]); 90.6% (active) in experiment [4] (at 50.0 µM). Moreover, the growth inhibition is 68% (inactive) in experiment [5] (setting [7]); 100% (active) in experiment [5] (setting [8]); 89% (active) in experiment [5] (at 50.0 µM); 92% (active) in experiment [6] (setting [7]); 96% (active) in experiment [6] (setting [8]); 91.9% (active) in experiment [6] (at 50.0 µM).

As to `Clc1ccc2c(NCCCCN3OC3c3ccccc3)ccnc2c1` (centres undefined), the growth inhibition in experiment [1] (setting [7]) was 30% (inactive); in experiment [1] (setting [8]), 67% (inactive); in experiment [1] (at 50.0 µM), 58.2% (inactive); in experiment [2] (setting [7]), 22% (inactive); in experiment [2] (setting [8]), 56% (inactive); in experiment [2] (at 50.0 µM), 48.6% (inactive). Further, the growth inhibition in experiment [3] (setting [7]) was 23% (inactive); in experiment [3] (setting [8]) it was 57% (inactive); in experiment [3] (at 50.0 µM) it was 67.5% (inactive); in experiment [4] (setting [7]), 11% (inactive); in experiment [4] (setting [8]), 32% (inactive); in experiment [4] (at 50.0 µM), 11.3% (inactive). Further, the growth inhibition was 24% (inactive) in experiment [5] (setting [7]); 43% (inactive) in experiment [5] (setting [8]); 34.2% (inactive) in experiment [5] (at 50.0 µM); 30% (inactive) in experiment [6] (setting [7]); 84% (active) in experiment [6] (setting [8]); 35.2% (inactive) in experiment [6] (at 50.0 µM).

As for `CN[C@H]1C[C@@H]2O[C@@](C)([C@H]1OC)n1c3ccccc3c3c4c(c5c6ccccc6n2c5c31)C(=O)NC4`, the growth inhibition in experiment [1] (setting [7]) is 99% (active); in experiment [1] (setting [8]), 99% (active); in experiment [1] (at 50.0 µM), 92.3% (active); in experiment [2] (setting [7]), 99% (active); in experiment [2] (setting [8]), 99% (active); in experiment [2] (at 50.0 µM), 92.9% (active). Moreover, the growth inhibition in experiment [3] (setting [7]) is 97% (active); in experiment [3] (setting [8]) it was 99% (active); in experiment [3] (at 50.0 µM), 90.6% (active); in experiment [4] (setting [7]), 96% (active); in experiment [4] (setting [8]) it was 99% (active); in experiment [4] (at 50.0 µM), 91.5% (active). In addition, the growth inhibition in experiment [5] (setting [7]) was 98% (active); in experiment [5] (setting [8]) it was 98% (active); in experiment [5] (at 50.0 µM), 91.8% (active); in experiment [6] (setting [7]) it was 98% (active); in experiment [6] (setting [8]), 99% (active); in experiment [6] (at 50.0 µM) it was 91.8% (active).

Turning to `C1CC[N-]CC1.C1CC[N-]CC1.N#CO.[Ag]`, the growth inhibition is 99% (active) in experiment [1] (setting [7]); 99% (active) in experiment [1] (setting [8]); 99.2% (active) in experiment [1] (at 50.0 µM); 100% (active) in experiment [2] (setting [7]); 99% (active) in experiment [2] (setting [8]); 99.5% (active) in experiment [2] (at 50.0 µM). The growth inhibition in experiment [3] (setting [7]) is 100% (active); in experiment [3] (setting [8]), 99% (active); in experiment [3] (at 50.0 µM) it was 99.4% (active); in experiment [4] (setting [7]) it was 99% (active); in experiment [4] (setting [8]) it was 99% (active); in experiment [4] (at 50.0 µM), 99% (active). The growth inhibition in experiment [5] (setting [7]) is 99% (active); in experiment [5] (setting [8]), 99% (active); in experiment [5] (at 50.0 µM), 99.6% (active); in experiment [6] (setting [7]), 99% (active); in experiment [6] (setting [8]), 99% (active); in experiment [6] (at 50.0 µM), 99.3% (active).

Take `Cc1ccc([PH+](c2ccc(C)cc2)c2ccc(C)cc2)cc1.Cc1ccc([PH+](c2ccc(C)cc2)c2ccc(C)cc2)cc1.[Cl][Hg][Cl]`: the growth inhibition in experiment [1] (setting [7]) was 98% (active); in experiment [1] (setting [8]) it was 95% (active); in experiment [1] (at 50.0 µM), 47.6% (inactive); in experiment [2] (setting [7]) it was 99% (active); in experiment [2] (setting [8]), 98% (active); in experiment [2] (at 50.0 µM), 97.2% (active). The growth inhibition in experiment [3] (setting [7]) was 99% (active); in experiment [3] (setting [8]), 95% (active); in experiment [3] (at 50.0 µM), 99.5% (active); in experiment [4] (setting [7]) it was 93% (active); in experiment [4] (setting [8]), 96% (active); in experiment [4] (at 50.0 µM), 29.3% (inactive). The growth inhibition in experiment [5] (setting [7]) was 98% (active); in experiment [5] (setting [8]), 95% (active); in experiment [5] (at 50.0 µM), 99.3% (active); in experiment [6] (setting [7]) it was 99% (active); in experiment [6] (setting [8]) it was 94% (active); in experiment [6] (at 50.0 µM) it was 95.9% (active).

As for `O=P1(Oc2ccccc2)C(c2ccccc2)C(c2ccccc2)=NN1c1ccccc1` (centres undefined), the growth inhibition in experiment [1] (setting [7]) is 29% (inactive); in experiment [1] (setting [8]), 29% (inactive); in experiment [1] (at 50.0 µM) it was 90.7% (active); in experiment [2] (setting [7]) it was 12% (inactive); in experiment [2] (setting [8]), 12% (inactive); in experiment [2] (at 50.0 µM), 91% (active). Further, the growth inhibition is 23% (inactive) in experiment [3] (setting [7]); 23% (inactive) in experiment [3] (setting [8]); 89.2% (active) in experiment [3] (at 50.0 µM); 23% (inactive) in experiment [4] (setting [7]); 23% (inactive) in experiment [4] (setting [8]); 90.8% (active) in experiment [4] (at 50.0 µM). Moreover, the growth inhibition is 5% (inactive) in experiment [5] (setting [7]); 5% (inactive) in experiment [5] (setting [8]); 90.1% (active) in experiment [5] (at 50.0 µM); 11% (inactive) in experiment [6] (setting [7]); 11% (inactive) in experiment [6] (setting [8]); 89.6% (active) in experiment [6] (at 50.0 µM).

These data come from PubChem BioAssay (NCI).
